Screening data deposited in PubChem by several laboratories.
Most compounds without a hit are left out; they make up all but 1.5% or so of the library.
RecA intein inh = blocks M. tuberculosis RecA intein splicing; cell-free RecA intein splicing, fluorescence; inhibition, % (concentration not given with the values); 0.75% of 290,000 active; AID 2221; P9WHJ3; in the data active = inhibition above about 30%;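 also: 0% = vehicle wells and 100% = reference inhibitor control wells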
VHR inh abs = DUSP3 (human) phosphatase inhibition. AID 1654. inhibition, % at 13.3 µM. recombinant VHR phosphatase, pNPP absorbance. 0.52% of 290,000 active. P51452; in the data active = inhibition above about 50%
Target sequence (P51452 whole entry, looked up): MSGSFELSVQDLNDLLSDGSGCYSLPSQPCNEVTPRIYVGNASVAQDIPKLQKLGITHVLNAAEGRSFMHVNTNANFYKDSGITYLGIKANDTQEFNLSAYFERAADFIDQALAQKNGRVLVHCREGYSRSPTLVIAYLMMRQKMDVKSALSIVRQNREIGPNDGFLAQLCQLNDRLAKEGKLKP
SARS 3CLpro inh = SARS-CoV 3CLpro protease inhibition; P0C6X7; recombinant SARS-CoV 3CLpro, quenched FRET peptide cleavage; inhibition, % at 6 µM; 0.14% of 290,000 active; AID 1706; in the data active = inhibition above about 12%
CCHFV vOTU inh = CCHFV vOTU protease inhibition; 0.55% of 370,000 active; AID 651958; Pep-AMC fluorescence; inhibition, % at 11.5 µM; in the data active = inhibition above about 30%; also: 0% = vehicle wells with enzyme and 100% = no enzyme wells
GFP chromo cs = counter-screen GFP chromophore formation inhibition. shares compounds with RecA intein inh. cell-free GFP chromophore formation, fluorescence. EC50, µM. 83% of 2,100 active. AID 434968; call rule not given here
Active calls of the source: *; · = no result given.

SMILES	RecA intein inh	VHR inh abs	SARS 3CLpro inh	CCHFV vOTU inh	GFP chromo cs
CC(=O)NC(c1ccc(Cl)cc1)c1c(O)ccc2ccc(O)cc12 (stereo not given)	59*	15	-1	-10	12*
CC(=O)N1CCC2(CC1)C(C#N)=C(N)Oc1n[nH]c(CSc3ccc(C)cc3)c12	74*	12	-6	-11	23*
O=C(c1ccc2nc(Cc3cccc(Cl)c3)oc2c1)N1CCC(O)CC1	42*	-5	-3	-2	>38
O=C(c1ccncc1F)N1CCC(n2nnc3ncccc32)CC1	·	·	·	3	·
O=C(NN=Cc1ccccc1Cl)C(=O)Nc1cccc(C(F)(F)F)c1	·	·	·	14	·
CCN(CC)c1ccc(N=Cc2ccc(N(CC)CC)cc2O)cc1	-2	-12	0	24	·
C=CCc1cccc(C=NNC(=O)c2ccco2)c1O	·	·	·	1	·
CCCc1cc(=O)oc2cc(OCC(=O)NCCCn3ccnc3)c(Cl)cc12	-1	25	0	-15	·
Cc1noc(C)c1COC(=O)CCOc1ccccc1	1	-8	-5	-6	·
O=C1CN(C(=O)CN2CCOCC2)C(c2ccccc2)c2cc(Br)ccc2N1 (stereo not given)	6	42	2	-1	·
Cc1cc(C)c(S(C)(=O)=O)c(Oc2cccc(C(F)(F)F)c2)n1	33*	12	0	7	>38
CCCCCCN1CCS(=O)(=O)N(Cc2ccccc2)C(C(=O)OC)C1 (stereo not given)	·	·	·	5	·
O=C(NNc1ccc([N+](=O)[O-])cc1)C12CC3CC(CC(C3)C1)C2	0	14	2	9	·
CCOC(=O)CSCCOc1ccc(C=C2C(=O)NC(=O)NC2=O)cc1OC	73*	7	2	13	>38
CCOC(=O)N1CCN(C(=O)CN(C)S(=O)(=O)c2ccc(Cl)cc2)CC1	1	12	-1	9	·
COCc1cc(N2CCNC[C@H]2C)ccc1N1CCS(=O)(=O)CC1	·	·	·	-5	·
CN(Cc1ccccc1)C(=O)c1nc[nH]c1C(=O)N1CCc2ccccc2C1	·	·	·	-6	·
COc1ccc(CNC(=O)c2nc(S(=O)(=O)Cc3ccccc3)ncc2Cl)cc1	82*	9	0	14	15*
Nc1c(N2CCCC2)cc(Cl)c2nonc12	70*	56*	-5	·	5.1*
O=C1Nc2c(Cl)cc(Cl)cc2C12Nc1ccccc1S2 (stereo not given)	·	·	·	3	·
O=C(Cc1ccccc1Cl)NC1(O)C(=O)c2ccccc2C1=O	51*	-2	0	16	12*
CCCCCCCCCCOC(=O)Cn1c(COc2cccc(C)c2)[n+](C)c2ccccc21	55*	0	-2	18	9.4*
CC(C)NC(=S)NC1(C)CCS(=O)(=O)C1 (stereo not given)	48*	3	1	-15	>38
CC(=O)N1C(=O)C2(C(C#N)=C(N)Oc3c2c(C)nn3-c2ccccc2)c2ccccc21 (stereo not given)	55*	-1	1	-10	5.8*
Cc1ccc(S(=O)(=O)N2CCN(C(=O)c3ccccc3Cc3ccccc3)CC2)c(C)c1	30*	14	11	0	>38
SMILES	RecA intein inh	VHR inh abs	SARS 3CLpro inh	CCHFV vOTU inh	GFP chromo cs
Cc1cc(C)cc(NC(=S)N(Cc2ccc(Br)cc2)Cc2ccc(C(=O)O)cc2)c1	15	38	9	8	·
CC(C)Cn1c(N)c(S(=O)(=O)c2cccs2)c2nc3ccccc3nc21	47*	4	-2	-149	29*
O=C1c2[nH]nc(-c3ccccc3O)c2C(c2cccc(Cl)c2)N1Cc1ccco1 (stereo not given)	34*	-1	7	6	>38
Cn1c(=O)c([N+](=O)[O-])c(-n2ccnc2)c2ccccc21	66*	-14	-5	-6	19*
Cc1ccccc1NC(=O)C(=Cc1ccc(C(=O)O)cc1)C(=O)Nc1ccccc1C	68*	18	-1	1	16*
C=CC[C@H](CC(=O)N(CCO)Cc1ccccc1)C(=O)N[C@H](COC(=O)[C@@H](CC=C)CC(=O)OC(C)(C)C)Cc1ccccc1	·	·	·	22	·
COc1cc(C2(c3ccc(O)c(OC)c3)C(=O)Nc3c(Br)cc(Br)cc32)ccc1O	49*	·	·	-6	12*
CCc1nc2ccc(C(=O)NCCOc3ccc(OC)cc3)cn2c1N(C)CCCc1ccccc1	·	·	·	1	·
O=[N+]([O-])c1ccc(N2CCCC(C(F)(F)F)C2)c2ccncc12 (stereo not given)	33*	-12	-1	13	>38
CC(C)COc1ccc(C(=O)OCC(=O)N(C)CC(=O)Nc2ccc(F)cc2)cc1	-1	·	·	-7	·
COC(=O)c1ccc(N2CCN(C)CC2)c(NC(=O)c2cccs2)c1	·	26	-5	3	·
COc1cccc(S(=O)(=O)N(C)C[C@H]2OCc3cnnn3CCCC(=O)N([C@@H](C)CO)C[C@@H]2C)c1	·	·	·	-1	·
COc1ccc(/C=C2/C(=O)N(c3c(F)c(F)c(F)c(F)c3F)N=C2C)cc1	4	4	1	-2	·
COc1cc(/C=N/NC(=O)c2ccc(F)cc2)ccc1OC(=O)c1ccco1	30*	-6	6	5	>38
CCOC(=O)C1CCCN(C2=NC(=O)/C(=C/c3ccc(OC)cc3)S2)C1 (stereo not given)	2	-12	-4	20	·
CC1=NN(c2ccc(Cl)cc2)C(=O)C1C(c1cccc(O)c1)c1c(C)[nH]n(-c2ccc(Cl)cc2)c1=O (stereo not given)	88*	5	0	·	2.3*
CSC1=NSC2=NC(=O)/C(=C\c3ccc(OC(=O)c4ccco4)cc3)C(=N)N12	0	2	-5	9	·
O=[N+]([O-])c1ccc2nc(Cl)nc(-c3ccccc3)c2c1	47*	9	1	2	>38
CCc1nnc(NC(=O)c2nc(S(=O)(=O)Cc3cccc(C)c3)ncc2Cl)s1	75*	-10	0	-5	16*
CC1=NN(C)C(=O)C1Cc1c(F)cccc1Cl (stereo not given)	80*	·	·	-4	17*
Cc1[nH]c2ccccc2c1/C=N/Nc1nc2ccccc2[nH]1	34*	-12	-13	-2	>38
CCOc1ccc(/C=C2\SC(=S)N(NS(=O)(=O)c3ccc(C)cc3)C2=O)cc1OC	5	-2	4	27	·
Cc1c(Cl)ccc(S(=O)(=O)NCCCn2ccnc2)c1Cl	-3	-4	3	-17	·
CC(C)(C)OC(=O)N1CC=C2C(C#N)=C(N)C(C#N)(C#N)C(c3cccs3)C2C1 (stereo not given)	53*	6	5	-5	10*
COC(=O)c1sc(N)c(C(=O)OC)c1Cn1ncc(Cl)c(Cl)c1=O	31*	-9	-1	3	1.6*
SMILES	RecA intein inh	VHR inh abs	SARS 3CLpro inh	CCHFV vOTU inh	GFP chromo cs
O=C(CSc1ncnc2c1nnn2Cc1ccc(F)cc1)NC1CCCCC1	1	12	-5	-4	·
CCOC(=O)c1nnc(-c2ccc(C)cc2)nc1Sc1cccc(Cl)c1	4	3	0	4	·
NS(=O)(=O)c1ccc(Cc2ncc(C(F)(F)F)cc2Cl)s1	2	-2	0	2	·
COc1ccc(C(C#N)c2cnccn2)cc1OC (stereo not given)	0	·	·	13	·
NC(=O)c1c(-c2cccs2)csc1N	67*	3	0	·	13*
COc1ccc(C(C)(C)C)cc1NC(=O)COC(=O)c1cc(SC)ccc1Cl	2	-18	1	20	·
